{
  "source": "PubChem BioAssay (NCI)",
  "note": "The panel holds about 83,000 compounds, 20% with a hit somewhere; the sample as a whole holds those more often.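 Method: cells in 96-well plates; compound added at one concentration; 48 h incubation; percent growth measured; values under 10 scored active.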 Calls of active or inactive are those of the source.",
  "data": [
    {"tested_on": "CCRF-CEM leukemia", "test": "NCI-60 one-dose screen, 48 h (100 = growth as untreated, 0 = no growth, -100 = all killed)", "conditions": "10 µM unless noted", "experimental": "Growth inhibition of the CCRF-CEM human tumor cell line is measured as a screen for anti-cancer activity. Cells are grown in 96 well plates and exposed to the test compound for 48 hours. Compounds are tested at a single concentration, which is 10^-5 M for most compounds. The reported endpoint is percent growth (GI% or GIPRCNT), where numbers from 0 - 100% represent growth inhibition, and numbers from -100% - 0 represent cell death. For example, a value of 40 represents 60% growth inhibition. A value of 0 means no net growth occurred over the course of the experiment. A value of -40 indicates 40% of cells at the beginning of the experiment died by the end of the experiment. A value of -100 means all cells are dead at the end of the experiment.\nNCI-60 Human Tumor Cell Lines Screen was performed using the standard one-dose NCI protocol, which is described in more detail at https://dtp.cancer.gov/discovery_development/nci-60/default.htm.\nCompounds with GIPRCNT values below 10 were considered active. Activity score was based on GIPRCNT using the following formula: […]\nScore is 0 for GIPRCNT values of 100 or above, 50 for GIPRCNT values of 0, and 100 for GIPRCNT values of -100.", "values": [
      {"smiles": "C=C1C(=O)O[C@H]2[C@H]1CC/C(COC(=O)c1c[nH]c3ccccc13)=C\\CC[C@@]1(C)O[C@@H]21", "growth": "-0.836% (active)"},
      {"smiles": "C#C[C@@]1(O)[C@@H](CO)O[C@@H](n2cc(Cl)c3c(N)ncnc32)[C@@H]1O", "growth": "5.93% (active)"},
      {"smiles": "Cc1nccc2c3ccc(OCc4cn(-c5ccc(Cl)cc5)nn4)cc3n(CC(C)C)c12", "growth": "18% (inactive)"},
      {"smiles": "CN1CCN(S(=O)(=O)O[C@@H]2C(=O)N(c3cc4c5ccccc5ccc4c4ccccc34)[C@H]2c2ccc(F)cn2)CC1", "growth": "74.8% (inactive)"},
      {"smiles": "O=C1C(Cl)=C(NCCCN(CCCNC2=C(Cl)C(=O)c3ccccc3C2=O)C2=C(Cl)C(=O)c3ccccc3C2=O)C(=O)c2ccccc21", "growth": "34.6% (inactive)"},
      {"smiles": "C#CCN1C(=O)c2ccccc2N(CC#C)C12CCN(Cc1cn(CC(=O)Nc3ccccc3C(N)=O)nn1)CC2", "growth": "84.3% (inactive)"},
      {"smiles": "C=C1C(=O)O[C@H]2[C@H]1CC/C(COC(=O)n1ccnc1)=C\\CC[C@@]1(C)O[C@@H]21", "growth": "74.3% (inactive)"},
      {"smiles": "C1=CC2=CC=C3C=CC=C4C(c5nc6c7ccccc7c7ccccc7c6[nH]5)=CC(=C1)C2C34", "note": "(stereo not given)", "growth": "89.7% (inactive)"},
      {"smiles": "Cc1cc(Nc2nc(SCc3ccc(C(=O)Nc4ccc(F)cc4N)cc3)nn3cccc23)n[nH]1", "growth": "9.8% (active)"},
      {"smiles": "CCCCC(=O)Nc1c(C(=O)Nc2ccccc2)sc2nc3c(cc12)C(OC(=O)CCCC)CCC3", "note": "(stereo not given)", "growth": "69.8% (inactive)"},
      {"smiles": "O=c1c2ccccc2oc2ccc(OCCCCCN3CCCCCC3)cc12", "growth": "82.5% (inactive)"},
      {"smiles": "COc1ccccc1Nc1nnc(-c2ccc(Cl)cc2)o1", "growth": "38% (inactive)"},
      {"smiles": "C=C(C)[C@@H]1CC[C@]2(C(=O)NCCCO)CC[C@]3(C)[C@H](CC[C@@H]4[C@@]5(C)CCCNC(C)(C)[C@@H]5CC[C@]43C)[C@@H]12", "growth": "60.4% (inactive)"},
      {"smiles": "Nc1cc(N)nc(SCC(=O)O)n1", "growth": "96.2% (inactive)"},
      {"smiles": "OCCNc1nc(NCCO)nc(Nc2ccc(C3=NN(c4cc(Cl)cc(Cl)c4)C(c4ccc(C(F)(F)F)cc4)C3)cc2)n1", "note": "(stereo not given)", "growth": "-6.5% (active)"},
      {"smiles": "CC(=O)c1cc2c(N)c(C(=O)Nc3ccccn3)sc2nc1C", "growth": "102% (inactive)"},
      {"smiles": "COC(=O)c1cc2c3c(cc(O)c2[nH]1)N(C(=O)C1Cc2cc(OC)c(OC)c(OC)c2N1)CC3CCl", "note": "(stereo not given)", "growth": "5.91% (active)"},
      {"smiles": "CCCCCCN1C(=O)CN=C1Nc1ccc2cc3ccc(NC4=NCC(=O)N4CCCCCC)cc3nc2c1", "growth": "12% (inactive)"},
      {"smiles": "C=C(C)[C@@H]1CCC=C2CC[C@]3(C)[C@H](CC[C@@H]4[C@@]5(C)CCCNC(C)(C)[C@@H]5CC[C@]43C)[C@H]21", "growth": "40.1% (inactive)"},
      {"smiles": "NC(N)=NC(N)=Nc1cc2ccccc2c2ccccc12", "growth": "38.6% (inactive)"},
      {"smiles": "CN1CCN(/C=C2\\CC(C(=O)NCc3ccc(Cl)cc3Cl)NC2=O)CC1", "note": "(stereo not given)", "growth": "88% (inactive)"},
      {"smiles": "Cc1cc(C)c2nc(Nc3nc(C)c(C)c(=O)[nH]3)nc(C)c2c1", "growth": "7.98% (active)"},
      {"smiles": "Cc1cc(C)nc(NS(=O)(=O)c2ccc(Nc3ccc4c5c(n(CCCN(C)C)c(=O)c4c3)-c3ccccc3C5=O)cc2)n1", "growth": "42.2% (inactive)"},
      {"smiles": "O=C(CCCCCCCCC(=O)Nc1cccc(C2=NCCN2)c1)Nc1cccc(C2=NCCN2)c1", "growth": "98% (inactive)"},
      {"smiles": "O=c1c2ccccc2n(CC(O)CN2CCCC2)c2c(Br)cccc12", "note": "(stereo not given)", "growth": "82.3% (inactive)"},
      {"smiles": "C=C(C)[C@@H]1CC[C@]2(C(=O)OCCCC[P+](c3ccccc3)(c3ccccc3)c3ccccc3)CC[C@]3(C)[C@H](CC[C@@H]4[C@@]5(C)CC[C@H](OC(=O)C(Cl)Cl)C(C)(C)[C@@H]5CC[C@]43C)[C@@H]12", "growth": "0.798% (active)"},
      {"smiles": "COc1cc(/C=C/C(=O)c2ccc(NC(=O)CSc3nnc(-c4cc(OC)c(OC)c(OC)c4)n3-c3ccccc3)cc2)cc(OC)c1OC", "growth": "6.02% (active)"},
      {"smiles": "O=C1c2ccccc2C(=O)c2c1oc1c2c(=O)[nH]c2ccccc21", "growth": "20.7% (inactive)"},
      {"smiles": "CC(=O)c1cnc(-c2ccccc2)nc1CBr", "growth": "35.8% (inactive)"},
      {"smiles": "CCOC(=O)c1c(C)nc2c(c1N)/C(=C/c1cccs1)C(=O)N2Cc1ccccc1", "growth": "29.8% (inactive)"},
      {"smiles": "CC(/C=C/c1ccccc1)=N/NC(=O)c1ccncc1", "growth": "92.5% (inactive)"},
      {"smiles": "COc1cc(C(=O)N2CCN(c3ccccc3OC)CC2)c(NC(=O)c2cnccn2)cc1OCc1ccccc1", "growth": "-44% (active)"},
      {"smiles": "COc1ccc2c(c1)Oc1nc(N)c(C#N)c(N)c1C2Sc1ccc(SC)cc1", "note": "(stereo not given)", "growth": "-2.59% (active)"},
      {"smiles": "COC(=O)/C=C/c1cc(OC(C)=O)c2c(c1)C(C(=O)OC)C(c1ccc(OC(C)=O)c(OC(C)=O)c1)O2", "note": "(stereo not given)", "growth": "9.72% (active)"},
      {"smiles": "Cc1cc(C)n(-c2nc(-c3cccs3)c(C#N)c(=O)[nH]2)n1", "growth": "103% (inactive)"},
      {"smiles": "N#Cc1ccc(N2Cc3cc(Cl)ccc3OC3=C2C(=O)N(Cc2ccc(F)cc2)C3=O)cc1", "growth": "-20% (active)"},
      {"smiles": "C=CCn1c(CN2CCN(c3cc4c(cc3F)c(=O)c(C(=O)O)cn4C3CC3)CC2)n[nH]c1=S", "growth": "90.1% (inactive)"},
      {"smiles": "COc1ccc(N(C)c2nc(Cl)nc3ccn(C)c23)cc1", "growth": "8.02% (active)"},
      {"smiles": "C=CCn1c(SCC(=O)Nc2ccc(C(=O)/C=C/c3cc(OC)c(OC)c(OC)c3)cc2)nnc1-c1ccccc1", "growth": "57.1% (inactive)"},
      {"smiles": "COc1cc2cc(c1Cl)N(C)C(=O)C[C@H](OC(=O)[C@H](C)N(C)C(=O)CCS)C[C@]1(C)O[C@H]1[C@H](C)[C@@H]1C[C@@](O)(NC(=O)O1)[C@H](OC)/C=C/C=C(\\C)C2", "growth": "16.2% (inactive)"}
    ]}
  ]
}
